Results published in PubChem BioAssay AID504558 (Broad Institute, 2011).
Screen size: about 350,000 compounds; about 2,400 (0.69%) were called active. Many of the other results were omitted from the sample, so actives are more common in it than they were. Values without a mark were called inactive. Cut-off read from the data, not from the text of the source: active = inhibition above about 41%; inconclusive = no clear call, values can overlap the other calls; inactive = below that.

assay: blockers of LMP1-induced NF-kB reporter signal – cell-based, luminescence, single point, primary screen (AID 504558); details: LMP1-induced NF-kappaB luciferase reporter cells, at 12.5 µM, hits give high values;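 note: 0% = neutral control wells and 100% = reference inhibitor control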

SMILES	inhibition
CCc1nnc(NC(=O)c2ccco2)s1	-0.797%
O=C(NCc1ccccc1CN1CCCC1)C1CCN(S(=O)(=O)c2ccc(Cl)cc2)CC1	-3.5%
CC1CN(C(=O)c2cccc(NS(=O)(=O)c3ccc(Br)cc3)c2)CC(C)O1 (configuration not stated)	0.834%
COc1ccc(NC2CCCN(C(=O)c3ccccc3-c3ncc[nH]3)C2)cc1 (configuration not stated)	1.54%
Cc1ccc(C(=O)N2CCCc3ccccc32)c(Cl)c1	6.82%
COc1cc(C)c(CN2CCN(C(=O)CCC(=O)c3ccc(C)s3)CC2)cc1OC	-18.3%
COc1cc2ccc(C(C)=O)c(O)c2cc1OC	3.32%
O=C(OC12CC3CC(CC(C3)C1)C2)c1ccc(NCc2cc(O)ccc2O)cc1	44.1% (active)
O=C1CC[C@@H](C(=O)N2CSC[C@@H]2C(=O)Nc2ccc(C(F)(F)F)cc2)N1	-8.12%
O=C1c2ccccc2C(O)N1Cc1ccccc1 (configuration not stated)	49.7% (active)
Cc1cc(-n2nc(C)cc2C)n2ncc(-c3ccccc3)c2n1	-21%
CC1=C(C(=O)Nc2cccc(C(=O)NCC(C)c3ccccc3)c2)SCCO1 (configuration not stated)	-2.25%
C[C@@H]1CN([C@@H](C)CO)C(=O)c2cc(NS(C)(=O)=O)ccc2O[C@@H](C)CCCCO[C@H]1CN(C)C(=O)Nc1ccc2c(c1)OCO2	-2.68%
CC(C)=CCc1c(O)c(CC=C(C)C)c2occ(-c3ccc(O)cc3)c(=O)c2c1O	-4.63%
CCCCCC(=O)N1C[C@H](O)[C@@H](n2cc(COC(=O)c3ccccc3)nn2)C[C@@H]1c1ccc(C)cc1	-2.09%
O=C(NC(Nc1nc2ccc([N+](=O)[O-])cc2s1)(C(F)(F)F)C(F)(F)F)c1ccccc1	56.9% (active)
COc1ccc(Nc2ncnc3ccc(Br)cc23)c(OC)c1	69.1% (active)
CC(C)n1cnc2c(Nc3cccc(Cl)c3)nc(N(CCO)CCCO)nc21	-2.02%
C[C@H]1NS(=O)(=O)c2cc(Cl)ccc2O[C@@H]1c1ccccc1	-0.001%
Oc1ccc(N2CCN(C(=S)NCc3ccccc3)CC2)cc1	50.7% (active)
C[C@H](CO)N1C[C@H](C)[C@H](CN(C)C(=O)Nc2ccc3c(c2)OCO3)Oc2ncc(Br)cc2C1=O	-7.49%
CSc1ncnc2c1ncn2CCCNCC1CCCCC1	3.66%

SMILES	inhibition
COc1ccc(NC(=O)/C(Cl)=C(/Cl)S(=O)Cc2ccc(C)cc2)cn1 (configuration not stated)	94.5% (active)
CCCN=C1N(C)C[C@@H]2[C@@H]3C(=O)N(Cc4ccccc4)C(=O)[C@@H]3[C@](C)(C(=O)OC)N12	-3.21%
CC1C(=O)N(Cc2cn(CC3CCCCC3)nn2)CCS(=O)(=O)N1Cc1ccc(-c2cccc(N(C)C)c2)cc1 (configuration not stated)	6.34%
COc1ccc(C(=O)Nc2ccccc2C(=O)N/N=C/c2ccc(O)c(OC)c2)cc1	66.5% (active)
CC1CCCC(NC(=O)COC(=O)c2ccccc2C(=O)N(C)C2CCCCC2)C1C (configuration not stated)	-11.2%
N#CCCC(C#N)(c1cccnc1)N1CCOCC1 (configuration not stated)	2.43%
Cc1cccc(C(=O)OCC(=O)Nc2sccc2C(N)=O)c1C	-0.574%
CC1(c2cccc(N)c2)OCCO1	-20.7%
S=C(NCC1CCCO1)N1CCN(c2ccc(Cl)c(Cl)c2)CC1 (configuration not stated)	10%
Cc1csc(SCC(=O)Nc2ccc(C)c(S(=O)(=O)N(C)C)c2)n1	-5.08%
COc1ccc(CN2C[C@H]3CON(C)[C@H]3C[C@H]2c2ccc(-c3cccc(F)c3)cc2)cc1	6.65%
COc1ccc(OCC(=O)N2CCN(C(=O)c3cccs3)CC2)cc1	-13.6%
COc1ccc(CN2C(=O)C(CC(=O)NCc3cccc4ccccc34)CC(C(=O)N3CCOCC3)=C2C)cc1 (configuration not stated)	1.6%
Cc1ccc(OCCCC(=O)Nc2ccc3c(c2)OCCO3)cc1	8.28%
COc1ccc(C(=O)NC2CCCc3c2cnn3-c2cccc(C)c2C)c(OC)n1 (configuration not stated)	47.8% (active)
N#CCCN(C(=S)Nc1ccc(Cl)c(Cl)c1)C1CCCCC1	-1.92%
Cc1ccc(-c2ccc(CN3C(C(C)C)C(=O)N(Cc4cn(CCC5OCCCO5)nn4)CCS3(=O)=O)cc2)cc1 (configuration not stated)	3.16%
CC(C)C1CCN(C(=O)C2CCC(=O)N(C3CCCCCC3)C2)CC1 (configuration not stated)	-25.4%
Cc1ccc(Cc2c(-c3ccc(C)cc3)nc3c4ccccc4ccn23)cc1	-19.4%
CSc1nc(-c2ccccc2)nc(C(Cl)Cl)n1	85.7% (active)
O=C(c1cccs1)N1C[C@H](n2cc(C3CC3)nn2)[C@@H](O)C[C@@H]1c1ccccc1	5.6%
C[C@@H]1CCCCO[C@H](CN(C)Cc2ccccc2)[C@@H](C)CN([C@H](C)CO)C(=O)c2cc(NS(=O)(=O)c3ccc(Cl)cc3)ccc2O1	-0.347%

SMILES	inhibition
Cc1ccccc1OS(=O)(=O)c1cccc([N+](=O)[O-])c1	0.335%
CCc1nc2c(=O)[nH]cnc2o1	1.63%
COc1ccccc1OCCCC(=O)Nc1ccc2c(c1)OCCO2	-0.694%
Cc1cc(=O)cc(C)[nH]1	-6.47%
CN1OC[C@@H]2CN(C(=O)c3ccc(-c4ccccc4)cc3)[C@H](c3ccc(-c4cccc(F)c4)cc3)C[C@@H]21	-3.6%
CC1c2nc3ccccc3n2C(CC(=O)NCCCN2CCOCC2)C(=O)N1Cc1ccccc1 (configuration not stated)	0.985%
C[C@H]1CN([C@@H](C)CO)C(=O)CCCn2nncc2CO[C@@H]1CN(C)S(=O)(=O)c1cccc(C#N)c1	2.8%
Cc1sc2nc(CC(N)=O)[nH]c(=O)c2c1-c1ccccc1	-10.6%
CC(C)=CCc1ccc(O)c(=O)cc1C(C)C	52.9% (active)
Cc1ccc2nc(-c3ccc(Br)cc3)cn2c1	63.8% (active)
COC(=O)c1sc(NC(=S)NC(=O)c2ccc(C)cc2)nc1C	-2.09%
O=C(C1CC1)N1N=C2CCCCC2C1(O)C(F)(F)F (configuration not stated)	0.262%
C/C(COc1ccccc1)=N\NC(=O)c1nnn(-c2nonc2N)c1-c1ccc(C)cc1	4.25%
Cc1ccsc1C(=O)OCC(=O)Nc1cccc(F)c1	-4.47%
Cc1ccc(C(=O)NNC2=Nc3cc([N+](=O)[O-])ccc3OC2)cc1	-21.3%
C=CCOc1ccccc1CNn1c(C)n[nH]c1=S	-1.28%
O=C(Cc1ccccc1)NNC(=O)C1CCN(c2ncccn2)CC1	-1.53%
CN(c1ccc2nc3ccccc3c(=O)n2n1)C1CCCCC1	76% (active)
COC(=O)Cc1[nH]n(-c2nc3ccccc3s2)c(=O)c1C(C)=Nc1ccc(OC)cc1	59.5% (active)
COc1cc(OC)nc(N/N=C(\c2ccccc2)c2ccncc2)n1	3.44%
COC(=O)c1[nH]c2ccccc2c1NC(=O)CN1CCCc2ccccc21	-17.6%
CCOc1ccc(S(=O)(=O)N2CCN(C(=S)NCC3CCCO3)CC2)cc1 (configuration not stated)	-0.069%

SMILES	inhibition
CCCCCCN1C[C@@H](O)[C@H](n2cc(COC(=O)c3ccccc3)nn2)C[C@@H]1c1ccc(Cl)cc1	1.86%
Clc1ccc2nc(-c3ccccc3)nc(C(Cl)Cl)c2c1	86.7% (active)
Cc1cc(Nc2ccc(Br)cc2)nc2ccccc12	-19.5%
Cn1ncc([N+](=O)[O-])c1C(=O)Nc1cc(Cl)ccc1Cl	1.05%
O=C(/C=C\c1ccc2c(c1)OCO2)NC1(C(=O)Nc2ccc3c(c2)OCCO3)CCCCC1	-3.03%
Cc1ccc(NC(=O)Cn2sc3ccccc3c2=O)cc1	0.665%
COc1ccc(-c2csc(Nc3cccc(C)n3)n2)cc1OC	56.6% (active)
O=C(COC(=O)c1cccc(Cl)c1Cl)NC1CCCCCC1	-5.21%
O=C(C1CC1)N1N=C(c2ccc(Br)cc2)CC1(O)C(F)(F)F (configuration not stated)	48.3% (active)
Cc1cc(N/C=C\C(=O)c2ccc(Cl)c(Cl)c2)no1	-16.1%
COc1cccc2c1C(=O)c1c(O)c3c(c(O)c1C2=O)CC(O)(C(C)=NNC(=O)c1ccc(Cl)c(Cl)c1)CC3OC1CC(N)C(O)C(C)O1 (configuration not stated)	70% (active)
Oc1c(CN2CCCC2)cc(COCc2ccccc2)c2cccnc12	69% (active)
C[C@H]1CN([C@@H](C)CO)C(=O)CCCn2cc(nn2)CO[C@@H]1CN(C)S(=O)(=O)c1cccc(C#N)c1	-4.24%
CC(/C=N/NC(=O)c1cc(-c2ccc3ccccc3c2)n[nH]1)=C\c1ccco1	-39.1%
Cc1ccc(-c2cc(N)on2)cc1	-11.1%
CCOc1ccc(NC(=S)N2CCC(NC(=O)c3ccccc3)CC2)cc1	0.728%
Cc1cccc(Nc2nc(NCCO)nc(N3CCCC3)n2)c1	7.29%
CC(C)N=C1CCCC1C(=S)SSC(=S)C1CCCC1=NC(C)C (configuration not stated)	24.4%
CC(C)CC1C(=O)N(Cc2cn(CC3CCCCC3)nn2)CCS(=O)(=O)N1Cc1ccc(-c2ccc(Cl)cc2)cc1 (configuration not stated)	5.31%
COc1ccc(C(C)(C)C)cc1NC(=O)CN(C)C1=NS(=O)(=O)c2ccccc21	-11.2%
O=C(COC(=O)c1ccc(S(=O)(=O)N2CCCCCC2)cc1)Nc1ccccc1C(F)(F)F	-10.6%
